C2C12 statin: suppressors of statin myotoxicity in C2C12 myotubes, primary screen, cell-based, single point, plate reader | C2C12 myotubes + simvastatin, ATP luminescence, 48 h; scaled: DMSO 0, geranylgeraniol control 100 | rescue of ATP level, % at 7.49 µM | 330,000 tested, 0.78% active;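 active = mean ATP rescue above about 67%, or every replicate alone reaching that limit, limit read from the data, passing the limit was not always enough; inconclusive = no clear call, values can overlap the other calls; inactive = mean under the limit and some replicate under it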;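 note: myotubes were challenged with 10 µM simvastatin during compound exposure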
PAX8 inh HTS: inhibitors of PAX8-driven TPO luciferase reporter, primary screen, RMG-I cells, single concentration; 360,000 tested, 1.2% active; SteadyGlo, 24 h; inhibition, % at 12.6 µM;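 active = mean replicate inhibition at least 60% with every replicate also reaching 60%; inconclusive = only one of the two criteria is met; inactive = mean below 60% and not all replicates reaching 60%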;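 note: luciferase light reporting Pax8 driven TPO promoter activity; plate controls were median of neutral control wells for no effect and mitoxantrone controls for full effect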
miR122 inh: miR-122 Renilla sensor signal increase in Huh7, primary screen, miR-122 inhibitor project, cell-based, single point, plate reader; activation (reporter increase), % at 12.5 µM; AID 602342, 2012; 340,000 tested, 0.3% active; Huh7 miR-122 Renilla luciferase sensor, 48 h; neutral wells = 0, positive control = 100;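 active = mean replicate activation score at least 90 and every replicate individually at or above 90; inconclusive = only one of the two criteria met; inactive = neither criterion met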;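 note: higher luciferase means less miR-122 activity so hits act as miR-122 inhibitors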
INS-1E GSIS act: GLuc luminescence reporter in INS-1E cells, primary screen for activators of glucose-dependent secretion of insulin; INS-1E GLuc reporter insulin secretion, 2-3 h; 370,000 tested, 0.61% active; AID 743287, 2014; activation, % at 16.6 µM;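 active = lowest replicate activation of at least 40%, so every replicate reaches that level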;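 note: 0% = median of neutral control wells and 100% = median of IBMX positive control wells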
EWS-Fli inh: EWS/Fli-driven NR0B1 reporter inhibitors, primary screen, A673 cells, NR0B1 luciferase, luminescence, MLPCN library; viability-normalised; inhibition, % at 12.6 µM; 350,000 tested, 0.67% active; AID 651661, 2012;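 active = mean inhibition of at least 50% after viability correction, with every replicate also passing that limit; inconclusive = mean reaches 50% but only one of two replicates passes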;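 note: firefly luciferase signal divided by Alamar Blue viability fluorescence both relative to DMSO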
Env fusion inh: inhibitors of HIV-1 Env-driven cell-cell fusion, primary screen, HeLa-JRFL effector, CEM21 target cells, luciferase | inhibition, % at 12.3 µM | AID 651610, 2012 | 360,000 tested, 1.1% active;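 active = mean replicate inhibition score of at least 50 and every replicate individually at or above 50; inconclusive = only one of the two criteria met; inactive = mean below 50 and not all replicates reaching 50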;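 note: 0% = plate neutral controls and 100% = maraviroc near 300 nM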
* = called active by the depositor; ? = inconclusive; nt = no result given; ! = a repeat was not active; [ ] = another dose, or the depositor's remark. This is a sample that favours compounds with a hit; in the whole collection about 3.1% have one here.

SMILES	C2C12 statin	PAX8 inh HTS	miR122 inh	INS-1E GSIS act	EWS-Fli inh	Env fusion inh
COc1cc(/C=N/O)ccc1OCc1ccc(C(=O)O)cc1	nt	94*	-5	nt	nt	113*
CCCCOC(=O)CSc1nc(N)c(C#N)c(-c2ccc(OCC)cc2)c1C#N	nt	15	-6	nt	nt	13
O=c1c2c(nc3nc(SCc4ccccc4)[nH]n13)CCC2	5	9	112*	nt	nt	-19
CCN(N=O)[C@@H](Cc1ccccc1)CN(N=O)[C@@H](Cc1ccccc1)CN(C)N=O	11	11	2	-30	0	36
O=C(COc1ccc(Cl)cc1Cl)N1CCCN(C(=O)COc2ccc(Cl)cc2Cl)CC1	4	39	0	-25	nt	83*
COc1ccc(C(=O)NC(=S)Nc2ccccc2N2CCOCC2)cc1Br	nt	8	3	14	2	2
CC(=O)Oc1ccc2c(C)cc(=O)oc2c1	nt	nt	-6	nt	nt	nt
CS(=O)(=O)c1ccc(C(=O)OCC(=O)N2CCOCC2)cc1[N+](=O)[O-]	10	-1	-3	3	-6	40
CC(C)c1cn(CC[C@H]2CC[C@@H](NC(=O)C3CC3)[C@H](CO)O2)nn1	-8	6	nt	1	-12	-54[16.7 µM]
O=C(Nc1cc(S(=O)(=O)N2CCCCC2)ccc1Cl)c1ccccc1NS(=O)(=O)c1ccc(F)cc1	nt	93*	nt	-23	24	71*
CC(C)Cn1c(N)c(C(=O)COC(=O)c2ccc3c(c2)OCCO3)c(=O)n(C)c1=O	-5	4	-2	-28	nt	35
COc1ccc2nc(C)cc(N/N=C/c3ccc(F)cc3)c2c1	14	33	-24	3	71*	90*
O=C(NCC[C@@H]1CC[C@@H](NC(=O)C2CCCCC2)[C@@H](CO)O1)c1ccc(F)cc1	3	-9	nt	nt	-1	0[16.7 µM]
C[C@@H](NC(=O)C[C@@H]1C=C[C@@H](NC(=O)C2CC2)[C@H](CO)O1)c1ccccc1	-2	0	nt	-5	0	3[16.7 µM]
O=C(CNC(=O)c1cnccc1C(F)(F)F)c1cccc(Cl)c1	78*	0	3	1	-4	-8
Cc1cccc(C2(c3cccc(C)c3)CC2C(=O)Nc2ccc([N+](=O)[O-])cc2O)c1 (stereo not drawn)	nt	95*	nt	-5	nt	75*
C/C(CCC(C)C)=N\NS(=O)(=O)c1ccc(C)c([N+](=O)[O-])c1	nt	16	14	-11	1	3
C[C@@H]1CCCCO[C@H](CN(C)S(=O)(=O)c2ccccc2)[C@H](C)CN([C@H](C)CO)C(=O)c2cc(NS(=O)(=O)c3ccc(Cl)cc3)ccc2O1	nt	46	-4[16.7 µM]	-37	-1	40[16.7 µM]
COc1ccc(NC(=O)N2C[C@@H]3N[C@H](C2)C3c2ccc(-c3ccncc3)cc2)cc1 (stereo partly drawn)	nt	-4	nt	-1	2	nt
COc1ccc(NC(=O)CCCOc2ccc(Cl)c(C)c2)cc1S(=O)(=O)N1CCOCC1	6	7	15	-45	18	59*
C[C@H](O)C#Cc1cnc2c(c1)C(=O)N([C@@H](C)CO)C[C@@H](C)[C@H](CN(C)Cc1ccc(-c3ccccc3)cc1)O2	22	72*	-22[16.7 µM]	-15	-1	-25[16.7 µM]
C[C@@H]1CCCCO[C@@H](CN(C)Cc2ccc(C(=O)O)cc2)[C@H](C)CN([C@@H](C)CO)C(=O)c2cc(NC(=O)Nc3ccc(F)cc3)ccc2O1	nt	3	7[16.7 µM]	6	-4	-2[16.7 µM]
CN1CCN(C2Cc3ccccc3Sc3cc(C(F)(F)F)ccc32)CC1 (stereo not drawn)	nt	21	nt	402*	43	23
CC(C)(C)[S@@](=O)N1Cc2cc(C(=O)N3CCCCC3)nc(-c3cccc(-c4ccc(C#N)cc4)c3)c2[C@H]1CCO	-10	-3	nt	-12	1	-19[16.7 µM]
CC(C)NC(=O)N1[C@@H]2c3ccc(-c4ccccc4F)c(=O)n3C[C@@H]2[C@@H](CO)[C@@H]1C(=O)NC1CCC1	2	-11	nt	-5	-1	-2[16.7 µM]
SMILES	C2C12 statin	PAX8 inh HTS	miR122 inh	INS-1E GSIS act	EWS-Fli inh	Env fusion inh
Cc1ccc(S(=O)(=O)NCC[C@@H]2CC[C@@H](NC(=O)CC3CC3)[C@@H](CO)O2)cc1	6	12	nt	17	4	-27[16.7 µM]
COc1ccc(/C=C2/SC(=S)N(CCCC(=O)Nc3ccc(O)cc3)C2=O)cc1	nt	28	4	24	22	21
C/C(=N\Nc1cc(C)nc(-c2ccccc2O)n1)c1ccccc1	-49	-44	5	-7	-35	-10
O=C(Oc1ccc(-c2nccc(-c3ccccn3)n2)cc1)c1cccc(C(F)(F)F)c1	nt	nt	1	nt	nt	nt
N#Cc1ccc(-c2ccc3c(c2)[C@@H]2[C@@H](CCN2C(=O)C2CCCC2)[C@@H](CO)N3)cc1	nt	nt	nt	41*	-2	nt
Cc1ccc(-n2cc(CNCCCn3ccnc3C)c(-c3ccc(F)cc3)n2)cc1	-43	-20	-7	44*	0	14
O=C(NC1CCCCC1)N1C[C@@H]2N[C@H](C1)C2c1ccc(-c2ccc(F)cc2)cc1 (stereo partly drawn)	nt	105*!	nt	-22	8	nt
C[C@@H]1CCCCO[C@H](CN(C)S(=O)(=O)c2ccccc2)[C@H](C)CN([C@@H](C)CO)C(=O)c2cc(NC(=O)Nc3ccc(C(F)(F)F)cc3)ccc2O1	nt	64*	1[16.7 µM]	-3	3	7[16.7 µM]
COc1ccc(-c2ccc(C(C)=O)cc2)cc1[C@H]1[C@@H]2C=CCC[C@@]2(C)C(=O)N1Cc1ccccc1	21	62*	6	7	2	14
C[C@@H]1CN([C@H](C)CO)C(=O)c2cc(NC(=O)Cn3cnnn3)ccc2O[C@H]1CN(C)C(=O)Nc1ccc(C(F)(F)F)cc1	-20	nt	-1[16.7 µM]	13	-6	nt
Clc1cccc(CN2CCc3c([nH]c4ccccc34)C2)c1	-11	-6	nt	-2	25	24
CC(C)(C)c1ccc(Cn2nnc3c(=O)[nH]c(C4CCN(C(=O)Cc5cccs5)CC4)nc32)cc1	112*	nt	-2	nt	nt	72*
C[C@@H]1CN([C@H](C)CO)C(=O)c2cc(NC(=O)Nc3ccc(F)cc3)ccc2O[C@@H](C)CCCCO[C@@H]1CN(C)Cc1ccc2c(c1)OCO2	-391	92*	-2[16.7 µM]	-15	21	27[16.7 µM]
CCSc1ccc([C@@H]2[C@@H]3C(=O)N(CC)C(=O)[C@@H]3[C@]3(C(=O)OC)CCCCN23)cc1	9	0	1	nt	3	63*

Bioassay records: PubChem, Broad Institute
